Assay [1] can be described thus: qHTS Assay for Identifying Gametocytocidal Compounds (AID 743244). Further: potency means the concentration at half of the fitted maximal effect.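 On max response: on the % scale 0 is the no-effect control and ±100 the full control effect; actives lower the fluorescent signal which means gametocytes are killed.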 The following applies: P. falciparum 3D7 stage III-V gametocytes, alamarBlue, 72 h; max response: stronger effect = lower value. Put shortly: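 P. falciparum 3D7 stage III–V gametocytes (20,000 cells/well) were exposed to compounds for 72 h at 37 °C, 5% CO2. AlamarBlue was then added for 24 h; decreased resorufin fluorescence (Ex 525/Em 598 nm) indicated loss of viability.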
A general note: Quantitative high-throughput screening tests each substance at several concentrations.

A short description of assay [2]: qHTS assay for measurement of the activity of small molecule inhibitors on Zika virus induced Caspase-3 activity in human iPSC derived neural progenitor cells (hNPCs) (AID 1224857). Further: % of control where 0% means no effect; nearly all actives have a fitted effect of over 65% in size. Put shortly:
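hNPCs seeded 350 cells/well, cultured 16–20 h; compounds added 1 h before ZIKV (2 FFU/cell), 37 C 6 h. Caspase-Glo 3/7 luminescence after 30 min RT; % inhibition from induction scaled to uninfected (0%) and infected (100%) wells.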

The nature of assay [3]: qHTS assay for measurement of the activity of small molecule inhibitors on Zika virus induced Caspase-3 activity in human astrocytoma cells (AID 1224859).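 Further: plate controls were ZIKV-infected untreated cells for no effect and uninfected cells for full effect.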 In outline: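 Luminescence read-out (Caspase-Glo 3/7, 30 min RT) of caspase activity in SNB-19 cells infected 6 h with ZIKV, 2 FFU/cell, after 1 h compound pretreatment; % inhibition from induction normalised to uninfected (0%) and infected (100%) wells.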

Assay [4] is described as follows: qHTS assay to identify small molecule inhibitors of chordoma cells - UCH-1 (AID 1259355). Further: on the % scale 0 is the no-effect control and ±100 the full control effect; nearly all actives have a fitted effect of over 55% in size. In outline:
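Cells (800/well) were seeded and left overnight at 37 C, 5% CO2, then treated with drugs at 15 concentrations plus a combination mix of auranofin, camptothecin, doxorubicin, rubitecan and topotecan. Viability after 48hr was read by CellTiter-Glo luminescence.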

Assay [5] is described as follows: qHTS assay to identify small molecule inhibitors of chordoma cells - UCH-2 (AID 1259356). Further: on the % scale 0 is the no-effect control and ±100 the full control effect.
The nature of assay [6]: P-glycoprotein substrates identified in KB-8-5-11 adenocarcinoma cell line, qHTS therapeutic library screen (AID 1346987). Further: on the % scale 0 is the no-effect control and ±100 the full control effect; nearly all actives have a fitted effect of over 65% in size. The following applies: outcome: dose series up to 44.5 µM. In outline: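 KB-8-5-11: colchicine-selected sub-line of KB-3-1 over-expressing P-gp; assay medium lacked colchicine. 72 h drug exposure at 37 degree C, CellTiter-Glo.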
Assay [7] can be described thus: qHTS profiling of the MIPE4 collection as inhibitors of Plasmodium falciparum (3D7) proliferation (AID 743344; call rule not given here;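 further: scaled between DMSO vehicle wells and 0.29 µM artemisinin as full inhibition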). The following applies: P. falciparum 3D7 in erythrocytes, SYBR Green DNA fluorescence, 72 h; at 9.64 µM (top of the series) unless noted. In outline:
(§1)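 Erythrocytes infected with P. falciparum (0.3% parasitemia, 2.5% hematocrit) incubated with compounds 72 h at 37 C, 5% CO2. Lysis with saponin/Triton buffer containing SYBR Green I, overnight at room temperature in the dark; DNA fluorescence (485/535 nm) normalised to 0.29 uM artemisinin and DMSO.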

Assay [8] in a line: qHTS profiling of the MIPE4 collection as inhibitors of Plasmodium falciparum (DD2) proliferation (AID 743345; call rule not given here). As to conditions: P. falciparum Dd2 in erythrocytes, SYBR Green DNA, 72 h; at 9.64 µM (top of the series) unless noted. Put shortly:
as §1

A short description of assay [9]: qHTS profiling of the MIPE4 collection as inhibitors of Plasmodium falciparum (DD2) proliferation (Rep 2) (AID 743346; call rule not given here). The following applies: P. falciparum Dd2 in erythrocytes, SYBR Green DNA, 72 h; at 9.64 µM (top of the series) unless noted. Put shortly:
as §1

The nature of assay [10]: qHTS profiling of the MIPE4 collection as inhibitors of Plasmodium falciparum (HB3) proliferation (AID 743347; call rule not given here;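 further: plate controls were DMSO vehicle wells for no effect and artemisinin wells for full effect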). The following applies: P. falciparum HB3 in erythrocytes, SYBR Green DNA, 72 h; at 9.64 µM (top of the series) unless noted. In outline:
as §1

A short description of assay [11]: qHTS profiling for inhibitors of Plasmodium falciparum (3D7) proliferation (AID 743322).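 Further: infected erythrocytes exposed to compound for 72 h before lysis; 100% = DMSO vehicle wells and 0% = 0.29 µM artemisinin.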 As to conditions: P. falciparum 3D7 proliferation; at 28.7 µM (top of the series). In outline:
as §1

The nature of assay [12]: qHTS profiling for inhibitors of Plasmodium falciparum (DD2) proliferation (AID 743323; call rule not given here). As to conditions: lower = more inhibition; at 28.7 µM (top of the series). In outline:
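Parasite DNA quantified by SYBR Green fluorescence (ex 485, em 535 nm) after saponin/Triton lysis and overnight dark incubation. Cultures: 0.3% parasitemia, 2.5% hematocrit, 72 h, 37 C; data scaled between DMSO and 0.29 uM artemisinin.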

Molecules are shown by their SMILES. Results filed as inconclusive are left out. Activity calls are given as the source filed them. Unless noted, the call rests on the fitted dose curve; in most records, active means well fitted curve in the direction sought with a large enough effect; inconclusive means small, poorly fitted or top-dose-only effect, or another doubt; inactive means no such curve, though single readings can be large; an effect the other way counts as inactive or inconclusive.

For the compound `CNCc1ccccc1`, the max response in assay [1] was 8.64% (inactive). In addition, the result in assay [2], in [3], in [4], in assay [5] and in assay [6] was inactive.
For `CC(=O)N[C@@H](CC(C)C)C(=O)O`, the max response in [1] was -15.3% (inactive). The outcome in assay [2], in assay [3], in [4], in assay [5] and in [6] was inactive.
Take `Cc1cc(OI)c(C(C)C)cc1-c1cc(C(C)C)c(OI)cc1C`: the max response in assay [1] was 3.81% (inactive). Besides, the compound was classed as inactive in assay [2], in assay [3], in assay [4], in [5] and in assay [6].
As for `CCCCCCCCCCC(CO)CCCCCCCC` (stereo unspecified), the max response in assay [1] was -4.55% (inactive). The call in assay [2], in assay [3], in assay [4], in assay [5] and in assay [6] was inactive.
As to `O=C(O)c1ccccc1C(=O)Nc1ccc(S(=O)(=O)Nc2nccs2)cc1`, the max response in [1] was 31% (inactive). Besides, the outcome in assay [2], in assay [3], in assay [4], in assay [5] and in assay [6] was inactive.
For `O[C@@H]1CO[C@H]2[C@@H]1OC[C@@H]2O`, the max response in assay [1] is -6.28% (inactive). The compound was classed as inactive in assay [2], in assay [3], in assay [4], in assay [5] and in assay [6].
For `COc1ccc(NS(=O)(=O)c2ccc(N)cc2)nn1`, the max response in assay [1] was 10.4% (inactive). In assay [7], the parasite growth, % of DMSO control was found to be 103%. The parasite growth remaining, % of DMSO control (lower = more inhibition) in assay [8] turned out to be 101%. Further, in assay [9], the parasite growth, % of control (lower = inhibition) was 141%. In [10], this compound showed a growth, % of control of 62.1%. The call in assay [2], in assay [3], in assay [4], in assay [5] and in [6] was inactive.
With `O=C(O)Cc1cn(-c2ccccc2)nc1-c1ccc(Cl)cc1`, in assay [1], the max response is 6.52% (inactive). The call in assay [2], in assay [3], in assay [4], in assay [5] and in [6] was inactive.
Turning to `NC(=O)NS(=O)(=O)c1ccc(N)cc1`, the max response in [1] is 3.95% (inactive). Further, the compound was called inactive in [2], in [3], in [4], in assay [5] and in [6].
Turning to `CC(=O)SC[C@@H](Cc1ccccc1)C(=O)NCC(=O)OCc1ccccc1`, the max response in assay [1] is 3.78% (inactive). In addition, the result in [2], in [3], in [4], in [5] and in [6] was inactive.
`CN1CCCN=C1COC(=O)C(O)(c1ccccc1)C1CCCCC1` (stereo unspecified): in assay [1], the max response is -2.61% (inactive). For the same compound, the outcome in assay [2], in [3], in [4], in assay [5] and in [6] was inactive.
Regarding `OCCN1C[C@H](O)[C@@H](O)[C@H](O)[C@H]1CO`, the max response in assay [1] was 4.21% (inactive). Besides, the call in [2], in assay [3], in assay [4], in [5] and in assay [6] was inactive.
Take `Nc1ncnc2c1ncn2[C@@H]1O[C@H](COP(=O)(O)O)[C@@H](O)[C@H]1O`: the max response in assay [1] was -1.97% (inactive). Also, the outcome in assay [2], in assay [3], in [4], in assay [5] and in [6] was inactive.
Regarding `Cc1c(NC(C)C)c(=O)n(-c2ccccc2)n1C`, in assay [1], the max response was -2.3% (inactive). Moreover, the compound was classed as inactive in assay [2], in assay [3], in assay [4], in [5] and in assay [6].
As to `NS(=O)(=O)c1ccc(C(=O)O)cc1`, the max response in [1] is 4.63% (inactive). Besides, the compound was classed as inactive in [2], in [3], in [4], in assay [5] and in [6].
Consider `CC1(C)S[C@@H]2[C@H](NC(=O)C(C(=O)O)c3ccccc3)C(=O)N2[C@H]1C(=O)O` (stereo partly specified), for which the max response in assay [1] is -0.734% (inactive). Also, the compound was called inactive in assay [2], in assay [3], in assay [4], in assay [5] and in [6].
`CCCCCCCCCCOc1cc2c(=O)c(C(=O)OCC)c[nH]c2cc1OCC`: the max response in [1] was -3.15% (inactive). The remaining parasite growth % (stronger effect = lower value) in assay [11] stood at 0.552%. In assay [12], this compound gave an activity, percent of control of 2.1%. The same compound had a parasite growth, % of DMSO control in assay [7] of 7.74% [at 28.5 µM]. Besides, the parasite growth remaining, % of DMSO control (lower = more inhibition) in assay [8] came out at 7.98% [at 28.5 µM]. Besides, the parasite growth, % of control (lower = inhibition) in [9] worked out at 14.5% [at 28.5 µM]. This compound showed a growth, % of control in assay [10] of 3.33% [at 28.5 µM]. Also, the figures for the activity change, negative = inhibition in assay [2] and in assay [3] were 9.1% [at 4.53 µM] (inactive) and -3.7% [at 4.53 µM] (inactive), respectively. Further, the call in [4], in [5] and in assay [6] was inactive.
In the case of `O=C(CCBr)N1CCN(C(=O)CCBr)CC1`, the max response in assay [1] was -1.41% (inactive). In addition, the call in [2], in assay [3], in [4], in assay [5] and in assay [6] was inactive.
On to `Nc1c2c(nc3c1CCC3)CCCC2`, for which, in assay [1], the Potency is 11.2 µM (active). Besides, the call in assay [2], in assay [3], in assay [4], in assay [5] and in assay [6] was inactive.
On to `Cn1cc(C(=O)[C@@H]2CCc3nc[nH]c3C2)c2ccccc21`, for which the max response in [1] was -8.94% (inactive). The compound was classed as inactive in assay [2], in assay [3], in assay [4], in assay [5] and in [6].
For the compound `CCN(CC)CCc1nc(-c2ccccc2)no1`, the max response in assay [1] is 1.91% (inactive). Further, the outcome in [2], in [3], in assay [4], in [5] and in [6] was inactive.
Turning to `Cc1c(C)c2c(c(C)c1OC(=O)c1cccnc1)CC[C@@](C)(CCC[C@H](C)CCC[C@H](C)CCCC(C)C)O2`, the max response in assay [1] was 6.89% (inactive). For the same compound, the compound was called inactive in [2], in assay [3], in assay [4], in [5] and in [6].
`c1ccc2[nH]ccc2c1`: the max response in assay [1] was -5.55% (inactive). Further, the outcome in assay [2], in assay [3], in [4], in assay [5] and in [6] was inactive.
As for `CCOC(=O)[C@H](CCc1ccccc1)N[C@@H](C)C(=O)N1Cc2cc(OC)c(OC)cc2C[C@H]1C(=O)O`, the max response in assay [1] is 0.618% (inactive). In addition, the compound was called inactive in [2], in [3], in assay [4], in [5] and in [6].
In the case of `CCCNC(C)(C)COC(=O)c1ccccc1`, in assay [1], the max response is 5.84% (inactive). Besides, the compound was called inactive in [2], in [3], in [4], in assay [5] and in assay [6].
For `CCOc1cc(NC(C)=O)ccc1C(=O)OC`, in assay [1], the max response was 7.76% (inactive). Moreover, the result in assay [2], in assay [3], in assay [4], in assay [5] and in assay [6] was inactive.

The record behind these values is PubChem BioAssay (NCATS).
